Reference: PubChem BioAssay AID1035475 (Broad Institute, 2014)
Results with a measured potency or affinity are listed apart. Records with an inconclusive call do not appear. Active and inactive are the calls of the source.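 The calls were made as follows: active = fluorescent signal drops by 40% or more, counted as a hit; inconclusive = no clear call, values can overlap the other calls; inactive = the rest, including any activity in the opposite direction.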

Assay: inhibitors of fibronectin matrix deposition, dose response, AH1F cells, Alexa488-FN fluorescence, cherry-picks (AID 1035475);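 also: AH1F fibroblasts incorporating labeled fibronectin into their extracellular matrix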
Conditions: AH1F fibroblasts, overnight; series mostly up to 35 µM

Row | Structure (SMILES) | outcome
1 | C[C@H]1CN([C@@H](C)CO)C(=O)c2cc(NC(=O)C3CCCCC3)ccc2O[C@H]1CN(C)Cc1ccc(-c2ccccc2)cc1 | inactive
2 | O=S(=O)(c1ccccc1F)N1CC[C@@H]2[C@H](CO)Nc3ccc(-c4cccc(F)c4)cc3[C@@H]21 | inactive
3 | Nc1c(C(=O)NCc2ccco2)nnn1Cc1ccccc1 | inactive
4 | COC(=O)C[C@H]1CC[C@@H]2[C@@H](COc3ccc(NC(=O)Cc4cccs4)cc3C(=O)N2C)O1 | inactive
5 | Cc1ccc(C(O)c2ncc(-c3cccc4ccccc34)[nH]2)cc1F (stereo not drawn) | inactive
6 | CO[C@H]1CN(C)C(=O)c2ccc(NC(=O)c3ccc(-c4ccccc4)cc3)cc2OC[C@H](C)NC[C@@H]1C | inactive
7 | COc1ccc([N+](=O)[O-])cc1NS(=O)(=O)c1ccc(C(=O)N2CCCC2)cc1 | inactive
8 | COCC(=O)Nc1ccc2c(c1)C(=O)N(C)[C@@H]1CC[C@H](CC(=O)NCc3ccccc3Cl)O[C@H]1CO2 | inactive
